# Assay results reported in article PMC7826789 (International Journal of Molecular Sciences, 2021).
# Tested on: BUB1
# Details: Compound Concentration (nM):1000
# 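Also: KINOMEscan scanMAX binding as percent activity remaining versus control; lower means stronger binding.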
row,Structure (SMILES),Percent Control [%]
1,CCc1ccc(Oc2nccc(-c3c(-c4ccc(F)cc4)ncn3C3CCNCC3)n2)cc1 [SB-242719],73
2,CC1=C(C(=O)Nc2ccc3[nH]ncc3c2)C(c2ccc3ccccc3c2)CC(=O)N1 (centres unmarked) [GSK270822A],60
3,Nc1ncnc2occ(-c3ccc(NC(=O)Nc4cc(C(F)(F)F)ccc4F)cc3)c12 [GW770249X],98
4,O=C1Nc2ccc(C(=O)c3ccco3)cc2C1=Cc1cc(Cl)c(O)c(Cl)c1 [GW406108X],50
5,COc1ccc2[nH]c3c4[nH]c5ccc(OC)cc5c4c4c(c3c2c1)C(=O)NC4=O [GW296115X],29
6,CN(C)CCNC(=O)Nc1ccc(N(C)c2ccnc(Nc3ccc(CS(C)(=O)=O)cc3)n2)cc1.Cl [GW830900A],55
7,Cl.c1ccc(Cc2nc3ccc(Nc4ncnc5ccccc45)cc3[nH]2)cc1 [GR269666A],100
8,COc1ccc2c(-c3ccnc(Nc4cccc(OC(F)(F)F)c4)n3)cnn2n1 [GW810372X],86
9,COc1cccc(-n2ncc3c(N/N=C/c4ccncc4)ncnc32)c1 [GW784752X],77
10,COc1cc(/C=N/Nc2ncnc3[nH]ncc23)ccc1O [GW578748X],23
11,NS(=O)(=O)c1ccc(N/N=C2\C(=O)Nc3ccc(C(=O)NCCc4c[nH]cn4)cc32)cc1 [GW300660X],54
12,NS(=O)(=O)c1ccc(N/N=C2\C(=O)Nc3ccc(-c4cnco4)cc32)cc1 [GW276655],74
13,NS(=O)(=O)c1ccc(Nc2ncc(-c3ccccc3)o2)cc1 [GW572399X],80
14,C/C(Nc1ccc(S(N)(=O)=O)cc1)=C1/C(=O)Nc2ccccc21 [GW335962X],90
15,Cl.O=S1CCN(Cc2ccc(-c3ccc4ncnc(Nc5ccc(OCc6ccccc6)c(F)c5)c4c3)o2)CC1 [GW576924A],100
16,CN(C)c1cc2c(Nc3ccc4c(cnn4Cc4ccccc4)c3)ncnc2cn1 [GW282974X],63
17,CCn1c(-c2nonc2N)nc2c(C#CC(C)(C)O)nc(OCCNC)cc21.Cl [GSK949675],71
18,CC(C)COC(=O)c1ccc2c(c1)/C(=C/Nc1ccc(S(N)(=O)=O)cc1)C(=O)N2 [GW416981X],9.8
19,CC1=C(C(=O)Nc2ccc3[nH]ncc3c2)C(c2ccc(Cl)c(Cl)c2)CC(=O)N1 (centres unmarked) [GSK299115A],73
20,NS(=O)(=O)c1ccc(N/N=C2\C(=O)Nc3ccc(Cl)cc32)cc1 [GW280670X],100
21,COc1cc(C=NNc2ncnc3c2cnn3-c2ccccc2)ccc1O [GW513184X],81
22,COc1cc2ncnc(Nc3ccc4c(cnn4Cc4ccccc4)c3)c2cc1OC.Cl [GW282449A],100
23,COC(=O)Nc1nc2ccc(Oc3ccc(NC(=O)Nc4cc(C(F)(F)F)ccc4F)cc3)cc2s1.Cl [GW693917A],65
24,NS(=O)(=O)c1ccc(N/N=C2\C(=O)Nc3ccc(C(=O)NCc4ccncc4)cc32)cc1 [GW300657X],49
25,Cl.O=C(Nc1ccc(Oc2ccc3[nH]c(NC(=O)c4ccco4)nc3c2)cc1)Nc1cc(C(F)(F)F)ccc1F [GW683134A],95
26,COc1ccccc1-c1cc(/C=C2\C(=O)Nc3ncc(Br)cc32)cc(Br)c1O [GW442130X],73
27,CN1CCN(C(=O)c2ccc(NC(=O)Nc3ccc(N(C)c4ccnc(Nc5ccc(CS(C)(=O)=O)cc5)n4)cc3)cc2)CC1.Cl [GW830263A],46
28,Cc1cc(O)cc(C)c1/C=C/c1cncc(C(N)=O)c1 [GW435821X],100

# Tested on: T1, CAMK1B
# T1 construct: gene PNCK
# Details: Compound Concentration (nM):1000
row,Structure (SMILES),Percent Control [%]
1,O=C(Nc1n[nH]c2nc(-c3ccc(O)cc3)c(Br)cc12)C1CC1 [SB-725317],100
2,COc1cccc(-c2c[nH]c3c(N/N=C/c4ccncc4)ncnc23)c1 [GW814408X],95
3,Cl.O=C(O[C@H]1CN[C@H](C#Cc2cc3ncnc(Nc4ccc5c(cnn5Cc5ccccc5)c4)c3s2)C1)N1CCOCC1 [GSK200398A],69
4,CCS(=O)(=O)c1ccc(OC)c(Nc2ncc(-c3cccc(OC)c3)o2)c1 [GW580509X],100
5,COc1ccc2cc(-c3c(-c4ccncc4)nc(-c4ccc(S(C)(=O)=O)cc4C)n3C)ccc2c1 [SB-633825],53
6,COc1ccc(COc2ccc(Cc3cnc(N)nc3N)cc2OC)cc1 [GW632580X],100
7,C[C@@H](Oc1cc(-n2cnc3ccc(OC4CCN(C)CC4)cc32)sc1C(N)=O)c1ccccc1Cl [GSK579289A],100
8,CCS(=O)(=O)c1ccc(OC)c(Nc2ncc(-c3cccc(F)c3)o2)c1 [GW621970X],100
9,COc1cc(N2CCN(C(C)C)CC2)ccc1Nc1nc(Nc2ccc(F)cc2C(=O)NC[C@@H](O)CO)c2cc[nH]c2n1 [GSK1392956A],60
10,COc1cc2ncn(-c3cc(O[C@H](C)c4ccccc4Cl)c(C(N)=O)s3)c2cc1OC [GSK237701A],87
11,Cl.O=C(Nc1ccc(Oc2ccc3[nH]c(NC(=O)c4ccccc4)nc3c2)cc1)Nc1cc(C(F)(F)F)ccc1F [GW709042A],100
12,COc1cc(C)c(N(C)C(=O)CN(C)C)cc1Nc1nc(Nc2cccc(F)c2C(N)=O)c2cc[nH]c2n1 [GSK2219385],85
13,CCc1ccc(Oc2nccc(-c3c(-c4ccc(F)cc4)ncn3C3CCNCC3)n2)cc1 [SB-242719],100
14,CC1=C(C(=O)Nc2ccc3[nH]ncc3c2)C(c2ccc3ccccc3c2)CC(=O)N1 (centres unmarked) [GSK270822A],67
15,Nc1ncnc2occ(-c3ccc(NC(=O)Nc4cc(C(F)(F)F)ccc4F)cc3)c12 [GW770249X],94
16,O=C1Nc2ccc(C(=O)c3ccco3)cc2C1=Cc1cc(Cl)c(O)c(Cl)c1 [GW406108X],100
17,COc1ccc2[nH]c3c4[nH]c5ccc(OC)cc5c4c4c(c3c2c1)C(=O)NC4=O [GW296115X],78
18,CN(C)CCNC(=O)Nc1ccc(N(C)c2ccnc(Nc3ccc(CS(C)(=O)=O)cc3)n2)cc1.Cl [GW830900A],93
19,Cl.c1ccc(Cc2nc3ccc(Nc4ncnc5ccccc45)cc3[nH]2)cc1 [GR269666A],89
20,COc1ccc2c(-c3ccnc(Nc4cccc(OC(F)(F)F)c4)n3)cnn2n1 [GW810372X],100

row,Structure (SMILES),Percent Control [%]
1,COc1cccc(-n2ncc3c(N/N=C/c4ccncc4)ncnc32)c1 [GW784752X],99
2,COc1cc(/C=N/Nc2ncnc3[nH]ncc23)ccc1O [GW578748X],83
3,NS(=O)(=O)c1ccc(N/N=C2\C(=O)Nc3ccc(C(=O)NCCc4c[nH]cn4)cc32)cc1 [GW300660X],85
4,NS(=O)(=O)c1ccc(N/N=C2\C(=O)Nc3ccc(-c4cnco4)cc32)cc1 [GW276655],76
5,NS(=O)(=O)c1ccc(Nc2ncc(-c3ccccc3)o2)cc1 [GW572399X],100
6,C/C(Nc1ccc(S(N)(=O)=O)cc1)=C1/C(=O)Nc2ccccc21 [GW335962X],79
7,Cl.O=S1CCN(Cc2ccc(-c3ccc4ncnc(Nc5ccc(OCc6ccccc6)c(F)c5)c4c3)o2)CC1 [GW576924A],100
8,CN(C)c1cc2c(Nc3ccc4c(cnn4Cc4ccccc4)c3)ncnc2cn1 [GW282974X],98
9,CCn1c(-c2nonc2N)nc2c(C#CC(C)(C)O)nc(OCCNC)cc21.Cl [GSK949675],100
10,CC(C)COC(=O)c1ccc2c(c1)/C(=C/Nc1ccc(S(N)(=O)=O)cc1)C(=O)N2 [GW416981X],92
11,CC1=C(C(=O)Nc2ccc3[nH]ncc3c2)C(c2ccc(Cl)c(Cl)c2)CC(=O)N1 (centres unmarked) [GSK299115A],81
12,NS(=O)(=O)c1ccc(N/N=C2\C(=O)Nc3ccc(Cl)cc32)cc1 [GW280670X],100
13,COc1cc(C=NNc2ncnc3c2cnn3-c2ccccc2)ccc1O [GW513184X],100
14,COc1cc2ncnc(Nc3ccc4c(cnn4Cc4ccccc4)c3)c2cc1OC.Cl [GW282449A],100
15,COC(=O)Nc1nc2ccc(Oc3ccc(NC(=O)Nc4cc(C(F)(F)F)ccc4F)cc3)cc2s1.Cl [GW693917A],75
16,NS(=O)(=O)c1ccc(N/N=C2\C(=O)Nc3ccc(C(=O)NCc4ccncc4)cc32)cc1 [GW300657X],70
17,Cl.O=C(Nc1ccc(Oc2ccc3[nH]c(NC(=O)c4ccco4)nc3c2)cc1)Nc1cc(C(F)(F)F)ccc1F [GW683134A],100
18,COc1ccccc1-c1cc(/C=C2\C(=O)Nc3ncc(Br)cc32)cc(Br)c1O [GW442130X],78
19,CN1CCN(C(=O)c2ccc(NC(=O)Nc3ccc(N(C)c4ccnc(Nc5ccc(CS(C)(=O)=O)cc5)n4)cc3)cc2)CC1.Cl [GW830263A],85
20,Cc1cc(O)cc(C)c1/C=C/c1cncc(C(N)=O)c1 [GW435821X],100
